From PubChem
An excerpt weighted towards active compounds, which were near 18% of everything screened.
DT40 TDP1 CPT: DT40-hTDP1 cell growth loss with CPT | Potency, µM (series often up to 46.2 µM), without a hit: top-dose activity change, negative = growth inhibition, usual class: inhibitors | chicken DT40 Tdp1-/-;hTDP1 cells + 20 nM CPT, ATP luminescence, 48 h | actives 12% (n = 420,000); note: potency is the fitted concentration of half-maximal effect; % is set by controls: 0 for no effect and ±100 for the full control effect; nearly all actives have a fitted effect of over 55% in size
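Chicken DT40 Tdp1-/- cells stably complemented with human TDP1 were seeded at 400 cells/well in medium containing 20 nM camptothecin, exposed to pin-transferred compounds, and grown at 37 °C for at least 48 hr. Viability was read as ATP luminescence.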
TDP1 cell noCPT: qHTS for Inhibitors of human tyrosyl-DNA phosphodiesterase 1 (TDP1): qHTS in cells in absence of CPT. DT40 Tdp1-/- hTDP1 cells, no CPT, ATP luminescence, 48 h. Potency, µM (series often up to 46.2 µM), without a hit: top-dose activity change, negative = growth inhibition, usual class: inhibitors. actives 15% (n = 420,000); note: potency is the fitted concentration of half-maximal effect; % is set by controls: 0 for no effect and ±100 for the full control effect; nearly all actives have a fitted effect of over 55% in size
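Chicken DT40 Tdp1-/- cells complemented with human TDP1, screened without camptothecin (DMSO vehicle only), 400 cells/well. Compounds pin-transferred, cells incubated at 37 °C for at least 48 hr. Growth read as ATP-dependent luminescence (CellTiter-Glo, 30 min at RT).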
IL1B secr inh: inflammasome signaling inhibition, IL-1 beta readout; AID 743279; actives 4.7% (n = 360,000); activity change, % at 57.5 µM; THP-1 LPS/ATP IL-1B secretion, AlphaLISA, 16 h; active compounds read low; in the data active = activity change below about -50%; inconclusive = mostly about -30% to -49%; note: % is set by controls: 0 for no effect and ±100 for the full control effect
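Secreted IL-1B measured by AlphaLISA bead assay after 16 h compound exposure of THP-1 cells; compounds (final up to 57.5 uM) added 1 h before LPS (250 ng/mL) and ATP (1.25 mM) stimulation; lower signal means less secretion.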
TGFb SMAD3 inh: TGF-b pathway inhibition; HepG2 CAGA-GFP TGF-b/SMAD3 reporter, GFP fluorescence, 18 h; TGF-beta stimulated, 500 pg/mL final; Potency, µM (titrated, usually from 46.1 µM), for inactives: top-dose activity, negative = inhibition, actives largely listed as inhibitors; actives 1.2% (n = 410,000); AID 588855; note: potency is the fitted concentration of half-maximal effect; % is set by controls: 0 for no effect and ±100 for the full control effect; nearly all actives have a fitted effect of over 65% in size
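Using HEPG2 CAGA-GFP reporter cells at 1000 cells/well, we pinned test compounds, stimulated with recombinant TGF-beta (500 pg/mL final) and measured total well GFP after 18 h.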
TDP1 block: blocks human tyrosyl-DNA phosphodiesterase 1 | Q9NUW8 | recombinant TDP1, AlphaScreen DNA substrate cleavage | Potency, µM (top dose mostly 130 µM), inactives show at the top dose activity change, negative = inhibition, actives largely listed as inhibitors | actives 0.28% (n = 350,000) | AID 485290; note: potency is the fitted concentration of half-maximal effect; % is set by controls: 0 for no effect and ±100 for the full control effect; nearly all actives have a fitted effect of over 40% in size
Target sequence (Q9NUW8 whole entry, looked up): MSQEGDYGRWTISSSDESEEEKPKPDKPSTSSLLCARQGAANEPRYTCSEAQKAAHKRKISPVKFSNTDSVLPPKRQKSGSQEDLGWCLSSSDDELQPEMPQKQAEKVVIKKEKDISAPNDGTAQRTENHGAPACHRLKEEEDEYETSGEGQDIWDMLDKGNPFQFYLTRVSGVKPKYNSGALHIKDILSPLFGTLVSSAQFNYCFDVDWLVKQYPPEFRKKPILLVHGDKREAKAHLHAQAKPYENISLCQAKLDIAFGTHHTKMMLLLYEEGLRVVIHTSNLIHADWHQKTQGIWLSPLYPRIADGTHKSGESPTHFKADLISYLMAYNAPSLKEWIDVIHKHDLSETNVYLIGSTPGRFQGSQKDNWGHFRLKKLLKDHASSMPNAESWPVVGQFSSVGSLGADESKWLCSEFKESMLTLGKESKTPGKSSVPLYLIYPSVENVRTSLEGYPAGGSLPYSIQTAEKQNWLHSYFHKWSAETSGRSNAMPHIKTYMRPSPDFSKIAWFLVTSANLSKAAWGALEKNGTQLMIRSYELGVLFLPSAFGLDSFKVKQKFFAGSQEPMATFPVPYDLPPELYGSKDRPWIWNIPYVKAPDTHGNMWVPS
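E. coli-derived human Tdp1, 1 nM final. Cpd preinc 15 min RT; substrate 15 nM final, 5 min RT; AS bead mix 10 ug/ml final, 10 min RT. Signal loss = tyrosine-FITC cleavage. No-enzyme wells = max signal.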
HepG2 tox: counter-screen for TGF-b inhibitors: cytotoxicity in HepG2 cells | actives 0.76% (n = 410,000) | AID 588856 | HepG2 CAGA-GFP viability, ATP luminescence, 18 h | Potency, µM (series often up to 46.1 µM), without a hit: top-dose activity change, negative = cytotoxicity, actives largely listed as cytotoxic; note: potency is the fitted concentration of half-maximal effect
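HepG2 CAGA-GFP cells (1000/well, DMEM with 1% FBS) received compound, then TGF-beta at 500 pg/mL final, and were incubated 18 hours at 37 degrees C. Viability was read by CellTiter-Glo luminescence. Media-only wells were set as complete cell-killing and DMSO as no toxicity.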
Starred values were filed as active, the others as inactive; u = inconclusive; x = no result given; [ ] = another dose, or the depositor's remark. Unless noted, calls come from the whole dose curve; as a rule, active = well fitted curve in the direction sought with a large enough effect; inconclusive = small, poorly fitted or top-dose-only effect, or another doubt; inactive = no such curve, though single readings can be large; an effect the other way counts as inactive or inconclusive.

SMILES | DT40 TDP1 CPT | TDP1 cell noCPT | IL1B secr inh | TGFb SMAD3 inh | TDP1 block | HepG2 tox
CSc1ccc(CCNC(=O)c2cccc3c2C(=O)N(C2CCCCC2)C3)cc1 | u | u | 4 | u | 2% | 3%
COc1ccc(C(=O)CCN2CCCCCC2)cc1 | 3.2µM* | 3.2µM* | -4 | u | 5% | -111%
CCOC(=O)N1CCN(c2ncc3c(n2)CC(c2ccc(Cl)cc2)CC3=O)CC1 (centres undefined) | x | x | x | -6% | -2% | -19%
CN(CC(=O)Nc1ccccc1Cl)CC(=O)Nc1cccc2ccccc12 | u | u | -5 | -9% | 1% | 1%
CSCC[C@H](NC(=O)[C@@H]1Cc2c([nH]c3ccccc23)C2c3ccccc3C(=O)N21)C(=O)NCC1CCCO1 (some centres undefined) | u | u | -15 | -24% | x | -8%
CN(C)C(=O)c1cccc(-c2cnc3c(NC=O)cc(-c4ccccc4N(C)C)cn23)c1 | 23µM* | 16µM* | 24 | -21% | x | -35%
Cc1ccc(S(=O)(=O)N2CCCc3cc(NC(=O)c4ccc(Cl)cc4)ccc32)cc1 | u | u | x | 0% | -1% | 4%
CNCCCCOc1ccc(C(C)(C)C)cc1Cl | u | u | -55* | u | -3% | -54%
O=S1(=O)CC(N2CCCC2)CN1Cc1cn(Cc2ccc(F)cc2)nn1 (centres undefined) | 14% | -15% | 5 | x | x | x
ClC(=Nc1cccc2ccccc12)N(c1ccccc1)c1ccccc1 | 18µM* | 11µM* | x | -18% | x | 0%
CC(C)Nc1cc(N2CCN(C3CCCCC3)CC2)c2noc3c2c1C(=O)c1ccccc1-3 | u | u | x | -2% | 9% | -34%
COc1ccc(C(=O)Nc2nc(-c3ccc([N+](=O)[O-])cc3)c(-c3ccccc3)s2)cc1 | 8.2µM* | 7.3µM* | u | 4% | x | -2%
CCCCNC(=S)N(CCN(CC)CC)Cc1cc2cc3c(cc2[nH]c1=O)OCCO3 | 26µM* | u | u | u | x | -63%
COc1ccc(CC2S/C(=N/N=C/c3ccccc3O)NC2=O)cc1 (centres undefined) | 3.3µM* | 0.92µM* | 50 | 7.9µM* | 4% | -51%
O=C(CN1CCN(S(=O)(=O)N2CCCCCC2)CC1)Nc1ccc(Br)cc1 | u | u | -27 | 5% | 3% | -19%
COc1cc(/C=C2\SC(=O)N(CCNC(=O)c3sc4cc(F)ccc4c3Cl)C2=O)cc(OC)c1OC | -30% | u | 53 | 3% | x | -2%
CCCNC(=O)C1(C)CCN(Cc2ccc(C(=O)OCC)cc2)C1 (centres undefined) | u | 16µM* | 41 | 6% | x | -15%
CC(C)CNC(=O)[C@H]1N2C(=O)c3ccccc3C2SC1(C)C (some centres undefined) | 7% | 11% | 11 | -18% | x | -8%
O=C(Nc1nnc(-c2ccc(Cl)cc2)o1)Nc1ccccc1Cl | u | u | -29 | -5% | 1% | -5%
COc1ccc(-n2cnc3cc([N+](=O)[O-])ccc32)cc1 | 2% | -17% | -29 | -15% | 3% | -30%
Cc1ccc(NC(=O)c2cc(S(=O)(=O)Nc3ccc(C)cc3)cs2)cc1 | 23µM* | 23µM* | -78* | u | x | -59%
CC(C)c1ccc(/C=N/NC(=O)CCNC(=O)c2ccccc2)cc1 | 3% | u | -12 | 0% | 4% | -5%
CCn1cc(SCC(=O)NC2CCCC2)c2ccccc21 | u | -22% | 6 | 0% | 0% | 3%
COc1cc(C2CC(=O)c3cnc(N4CCN(Cc5ccccc5)CC4)nc3C2)cc(OC)c1OC (centres undefined) | 7.3µM* | 7.3µM* | 12 | -10% | 6% | -8%
Cc1cc(C)cc(-n2ccnc2SCC(=O)Nc2nc3ccc(C)cc3s2)c1 | -26% | -13% | x | -22% | 9% | -34%
SMILES | DT40 TDP1 CPT | TDP1 cell noCPT | IL1B secr inh | TGFb SMAD3 inh | TDP1 block | HepG2 tox
COCCNC(=O)C1(C)CCCN(Cc2ccc(OC)cc2)C1 (centres undefined) | -34% | -11% | 27 | 10% | x | 7%
Cc1cc(Cl)c(S(=O)(=O)N2CCSCC2)cc1OCC(=O)NC1CCCCC1 | 16µM* | 18µM* | -54* | u | 4% | -19%
O=C(c1ccccc1)c1ccc(OCCCN2CCCC2)cc1 | -1% | -20% | 1 | 2% | -12% | 16µM*
COc1cc2c(cc1OC)CN(C(=O)c1ccc3nc[nH]c3c1)CC2 | 3.3µM* | 3.3µM* | 68 | -7% | 6% | -18%
FC(F)(F)c1cccc(N2CCN(c3ccc4nnc(-c5ccccc5)n4n3)CC2)c1 | 16µM* | u | u | -1% | 4% | -23%
Cc1[nH]c(C)c(S(=O)(=O)NCc2ccc(F)cc2)c1C(=O)N1CCCCC1 | -2% | 9% | -4 | -15% | 2% | -9%
CCc1ccc(S(=O)(=O)c2cn(Cc3ccccc3F)c3cc(OC)c(OC)cc3c2=O)cc1 | 15µM* | u | x | u | 4% | -3%
c1ccc(-c2cc3nc(NCc4cccs4)nc(NCc4ccc5occc5c4)c3s2)cc1 | u | u | -89* | 35% | x | -28%
CCc1nc2c(OCc3cccc(Cl)c3)cccn2c1N(C)C(=O)c1ccncc1 | u | u | 12 | -44% | x | -12%
Cn1nnnc1SCc1ccc(C(=O)Nc2ccccc2F)cc1 | -1% | -8% | -28 | -30% | 9% | -44%
CC1CCCN(C(=O)c2cc(-c3cccs3)nc3ccccc23)C1 (centres undefined) | u | 23µM* | -21 | 0% | -5% | -5%
O=c1cc(O)c2ccc(O)cc2o1 | u | u | -8 | 15% | -6% | -8%
CCCCC/C=C\C/C=C\C/C=C\CCCCC(=O)NCCCC(=O)O | x | x | x | x | 8% | x
